PubChem BioAssay
“And” between values parts separate entries of the source, which are not always exact repeats. Equal entries are not always repeated. Some compounds were tested as several samples or in several runs, with calls that do not always agree. The source made the active and inactive calls. Unless noted, the rule behind the calls is not given here.

Legend:
[1] = test system: Wnt5a (protein binding on small-molecule microarray); assay: Wnt5a binders on small-molecule microarray, primary screen, biophysical, 635/667 nm fluorescence (AID 1142); details: 635 nm fluorescence, higher = more signal;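 note: fluorescence read at 667 nm with signal to noise per printed feature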
[2] = cell viability in Huh7 cells, primary screen, cytotoxicity control for HCV replication inhibitor project, CellTiter-Glo luminescence, basal, 48 h (AID 1143); details: Huh7 HCV replicon, higher = more signal, called active from +8 up or from −8 down;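 note: Huh7 hepatoma cells carrying a hepatitis C replication reporter with no stimulus; test concentration not given here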
[3] = P. aeruginosa biofilm formation inhibitors, primary screen, PAO1 strain, BacTiter-Glo luminescence, LB-PBS (AID 1144); details: 12 h, higher = more signal
[4] = CREB reporter modulators without forskolin, primary screen, cell-based, PC12, CRE-LacZ reporter, unstimulated (AID 1145); details: no forskolin, luminescence, 4.5 h, higher = more signal, called active from +8 up or from −8 down
[5] = CREB reporter modulators under forskolin, primary screen, cell-based, PC12, CRE-LacZ reporter, forskolin-stimulated (AID 1146); details: luminescence, 4.5 h, higher = more signal, called active from +8 up or from −8 down;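 note: PC12 cells with 6xCRE LacZ reporter stimulated by forskolin 10 µM; beta-galactosidase reporter signal reflecting CREB driven transcription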
[6] = target: Streptavidin (Streptomyces avidinii) (UniProt P22629); assay: streptavidin binders on small-molecule microarray, primary screen, artefact control for SMM compound annotation, biophysical, 635/667 nm fluorescence (AID 1147); details: streptavidin binding, higher = more signal;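 note: signal reflects streptavidin binding to arrayed compounds as a control protein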
Sequence of Streptavidin (Streptomyces avidinii) (P22629 whole entry, looked up): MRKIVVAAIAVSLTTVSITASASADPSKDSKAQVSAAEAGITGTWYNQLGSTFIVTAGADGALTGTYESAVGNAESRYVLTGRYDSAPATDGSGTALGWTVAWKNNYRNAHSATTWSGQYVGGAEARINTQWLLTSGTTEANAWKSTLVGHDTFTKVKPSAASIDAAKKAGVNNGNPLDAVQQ

[7] = small-molecule binders of probe aInhba, primary screen, biochemical, small-molecule microarray, 635/667 nm fluorescence (AID 1148); details: higher = more signal;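 note: score merges 667nm spot fluorescence with signal-to-noise for antibody binding to printed compounds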
[8] = target: Torsin-1A (Homo sapiens) (UniProt O14656); assay: torsin A binders from cell lysate, primary screen, small-molecule microarray, wild-type, 635/667 nm (AID 1149); details: COS7 hTOR1A-WT lysate, 635 nm fluorescence, higher = more signal
Sequence of Torsin-1A (Homo sapiens) (O14656 whole entry, looked up): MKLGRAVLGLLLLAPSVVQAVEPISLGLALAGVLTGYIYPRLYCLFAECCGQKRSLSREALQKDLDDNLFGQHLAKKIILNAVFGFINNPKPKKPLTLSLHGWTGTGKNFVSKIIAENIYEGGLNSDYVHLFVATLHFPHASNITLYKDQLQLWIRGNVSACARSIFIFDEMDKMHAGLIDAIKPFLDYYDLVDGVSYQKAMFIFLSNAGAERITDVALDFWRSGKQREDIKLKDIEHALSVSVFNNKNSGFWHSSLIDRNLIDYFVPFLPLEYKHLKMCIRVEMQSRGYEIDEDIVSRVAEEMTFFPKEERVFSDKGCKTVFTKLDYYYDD

[9] = target: Torsin-1A (Homo sapiens) (UniProt O14656); assay: small-molecule binders of mutant TOR1A in lysate, primary screen, cell lysate, small-molecule microarray, COS7 lysate, 635/667 nm fluorescence (AID 1150); details: COS7 hTOR1A mutant lysate, 635 nm fluorescence, higher = more signal;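 note: score pools 667 nm emission and signal to noise measuring lysate protein binding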
[10] = test system: Sonic hedgehog protein (Shh); assay: small-molecule binders of Shh protein, primary screen, biochemical, small-molecule microarray, 635/667 nm fluorescence (AID 1151); details: small-molecule microarray binding, 635 nm fluorescence; higher = more signal;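 note: Shh protein binding to compounds spotted on small-molecule microarray slides; score combines spot fluorescence intensity with signal-to-noise across triplicate slides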
[11] = E. coli DRC41 culture turbidity changes, primary screen, E. coli filamentation inducer project, strain DRC41, OD650, 48 h (AID 1152);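 note: E. coli MC1000 strain DRC41 lacking acrAB efflux pump and sulA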; details: E. coli DRC41 (acrAB sulA), higher = more signal, called active from +8 up or from −8 down
[12] = small-molecule binders of probe aLefty1, primary screen, biochemical, small-molecule microarray, 635/667 nm fluorescence (AID 1153); details: higher = more signal;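 note: score merges spot fluorescence with signal-to-noise ratio from the scanned slide images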
[13] = PSAC antagonists in infected red cells, primary screen, cell-based, P. falciparum Indochina, OD700, 1 h (AID 1154); details: P. falciparum Indochina infected RBC osmotic lysis, higher = more signal, called active from +8 up or from −8 down
[14] = PSAC antagonists in infected red cells, primary screen, cell-based, P. falciparum Indochina, OD700, 2 h (AID 1155);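 note: lysis reports solute entry through the parasite surface anion channel PSAC; channel blockers reduce lysis of infected cells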; details: P. falciparum Indochina infected erythrocytes, osmotic lysis OD700; higher = more signal, called active from +8 up or from −8 down
[15] = osmotic lysis modulators in infected erythrocytes, primary screen, PSAC antagonist project, cell-based, P. falciparum Indochina, OD700, 3 h (AID 1156); details: higher = more signal, called active from +8 up or from −8 down
[16] = PSAC antagonists in infected red cells, primary screen, cell-based, P. falciparum Indochina, OD700, 18 h (AID 1157); details: P. falciparum Indochina infected erythrocytes, osmotic lysis OD700, 18 h; higher = more signal, called active from +8 up or from −8 down
[17] = modulators of S6 phosphorylation in cells, primary screen, cell-based, A549, cytoblot, luminescence, serum-stimulated (AID 1158); details: A549 phospho-S6 cytoblot, 5 h, higher = more signal;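 note: serum-stimulated A549 lung adenocarcinoma cells; signal is phosphorylated S6 detected by cytoblot immunostaining with HRP secondary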
[18] = target: NADPH oxidase 2 (Homo sapiens) (UniProt P04839); assay: NOX2-dependent H2O2 signal modulators, primary screen, NOX inhibitor project, cell-based, HEK293-NOX2, PMA-stimulated, Amplex Red fluorescence (AID 1159); details: 45 min, higher = more signal, called active from +8 up or from −8 down; note: test concentration not given here
Sequence of NADPH oxidase 2 (Homo sapiens) (P04839 whole entry, looked up): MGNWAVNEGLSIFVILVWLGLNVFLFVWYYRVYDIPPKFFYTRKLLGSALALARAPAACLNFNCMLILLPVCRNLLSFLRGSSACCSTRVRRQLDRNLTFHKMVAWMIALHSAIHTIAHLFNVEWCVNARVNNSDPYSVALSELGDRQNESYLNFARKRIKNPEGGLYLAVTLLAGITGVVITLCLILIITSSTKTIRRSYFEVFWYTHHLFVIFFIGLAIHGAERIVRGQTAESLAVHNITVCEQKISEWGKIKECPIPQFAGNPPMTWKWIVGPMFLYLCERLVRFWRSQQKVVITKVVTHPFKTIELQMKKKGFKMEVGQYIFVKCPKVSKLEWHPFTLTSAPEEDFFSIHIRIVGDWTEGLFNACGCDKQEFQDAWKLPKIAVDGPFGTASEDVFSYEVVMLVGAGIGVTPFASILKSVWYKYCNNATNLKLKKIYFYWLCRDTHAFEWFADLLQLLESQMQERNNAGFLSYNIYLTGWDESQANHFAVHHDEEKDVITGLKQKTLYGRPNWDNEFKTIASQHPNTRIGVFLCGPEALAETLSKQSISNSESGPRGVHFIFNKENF

[19] = target: NADPH oxidase 4 (Homo sapiens) (UniProt Q9NPH5); assay: NOX4-dependent H2O2 signal modulators, primary screen, NOX inhibitor project, cell-based, HEK293-NOX4, tetracycline-induced, Amplex Red fluorescence (AID 1160); details: 45 min, higher = more signal, called active from +8 up or from −8 down
Sequence of NADPH oxidase 4 (Homo sapiens) (Q9NPH5 whole entry, looked up): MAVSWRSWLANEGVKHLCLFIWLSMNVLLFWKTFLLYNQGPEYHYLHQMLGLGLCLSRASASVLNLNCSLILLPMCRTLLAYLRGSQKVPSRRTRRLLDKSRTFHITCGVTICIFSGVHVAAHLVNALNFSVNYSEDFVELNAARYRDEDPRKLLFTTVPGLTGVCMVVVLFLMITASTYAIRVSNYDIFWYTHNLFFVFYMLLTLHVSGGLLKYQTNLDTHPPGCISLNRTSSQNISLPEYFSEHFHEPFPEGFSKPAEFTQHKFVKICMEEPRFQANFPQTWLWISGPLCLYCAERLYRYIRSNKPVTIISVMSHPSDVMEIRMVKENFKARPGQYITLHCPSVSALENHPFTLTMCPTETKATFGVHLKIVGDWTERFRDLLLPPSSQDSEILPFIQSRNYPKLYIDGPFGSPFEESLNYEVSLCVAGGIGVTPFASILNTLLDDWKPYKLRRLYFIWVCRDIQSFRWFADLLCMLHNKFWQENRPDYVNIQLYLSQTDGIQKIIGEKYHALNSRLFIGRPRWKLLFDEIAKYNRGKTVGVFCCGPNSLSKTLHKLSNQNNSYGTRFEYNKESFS

[20] = target: NADPH oxidase 5 (Homo sapiens) (UniProt Q96PH1); assay: NOX5-dependent H2O2 signal modulators, primary screen, NOX inhibitor project, cell-based, HEK293-NOX5, Amplex Red fluorescence (AID 1161); details: HEK293-NOX5, ionomycin, 45 min, higher = more signal
Sequence of NADPH oxidase 5 (Homo sapiens) (Q96PH1 whole entry, looked up): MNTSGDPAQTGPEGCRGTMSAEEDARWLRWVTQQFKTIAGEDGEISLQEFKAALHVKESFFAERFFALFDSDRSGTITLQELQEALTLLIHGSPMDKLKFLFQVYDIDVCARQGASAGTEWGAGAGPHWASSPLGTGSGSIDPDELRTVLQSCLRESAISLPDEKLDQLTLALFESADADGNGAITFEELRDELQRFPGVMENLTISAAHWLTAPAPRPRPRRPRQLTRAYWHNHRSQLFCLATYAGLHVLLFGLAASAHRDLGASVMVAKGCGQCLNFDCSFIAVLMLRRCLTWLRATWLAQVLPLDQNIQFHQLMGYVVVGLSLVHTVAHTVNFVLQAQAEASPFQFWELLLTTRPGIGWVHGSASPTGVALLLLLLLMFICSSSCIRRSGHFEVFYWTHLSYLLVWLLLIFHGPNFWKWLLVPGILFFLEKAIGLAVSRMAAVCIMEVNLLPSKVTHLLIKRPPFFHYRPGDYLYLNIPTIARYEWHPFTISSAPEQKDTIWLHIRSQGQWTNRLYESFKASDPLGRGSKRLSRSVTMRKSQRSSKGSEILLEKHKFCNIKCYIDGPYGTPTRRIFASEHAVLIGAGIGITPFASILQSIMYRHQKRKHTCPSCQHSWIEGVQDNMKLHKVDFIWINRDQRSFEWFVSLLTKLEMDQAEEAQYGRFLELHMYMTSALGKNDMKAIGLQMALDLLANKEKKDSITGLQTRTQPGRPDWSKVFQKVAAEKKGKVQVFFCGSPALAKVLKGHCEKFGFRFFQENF

Cc1cc2c(nc1C)CCCN2CC(C)ON=C[C@@H](C)[C@H](OCc1ccccc1)C(C)C (stereo not given in full)
composite z-score [1]: -0.0264 | z-score [2]: 0.615 (inactive) | z-score [3]: 0.461 (inactive) | z-score [4]: 0.248 (inactive) | z-score [5]: 0.317 (inactive) | composite z-score [6]: -0.254 | composite z-score [7]: -0.016 | composite z-score [8]: -0.209 | composite z-score [9]: 0.22 | composite z-score [10]: 0.513 | z-score [11]: -0.434 (inactive) | composite z-score [12]: -0.0984 | z-score [13]: 0.376 (inactive) | z-score [14]: -0.0677 (inactive) | z-score [15]: -0.108 (inactive) | z-score [16]: 0.294 (inactive) | z-score [17]: -0.775 | z-score [18]: 0.231 (inactive) | z-score [19]: -0.217 (inactive) | z-score [20]: 0.00713

C=CCN(Cc1ccccc1)C(=O)C1N(C(C)(C)CO)C(=O)C2C(C(=O)O)C3C=CC21O3 (stereo not given)
composite z-score [1]: -0.578 and -0.945 | z-score [2]: 0.283 (inactive) and 0.582 (inactive) | z-score [3]: 1.51 (inactive) and -1.52 (inactive) | z-score [4]: -0.224 (inactive) and -1.57 (inactive) | z-score [5]: -0.141 (inactive) and -0.418 (inactive) | composite z-score [6]: -1.56 and -1.49 | composite z-score [7]: -0.231 and -0.213 | composite z-score [8]: -0.396 and -3.85 | composite z-score [9]: -1.19 and -2.15 | composite z-score [10]: -1.17 and -1.73 | z-score [11]: -0.511 (inactive) and 1.45 (inactive) | composite z-score [12]: -0.144 and -0.779 | z-score [13]: 0.0247 (inactive) and -0.244 (inactive) | z-score [14]: 0.0843 (inactive) and -0.355 (inactive) | z-score [15]: -1.15 (inactive) and -0.742 (inactive) | z-score [16]: -0.255 (inactive) and -0.354 (inactive) | z-score [17]: 0.0613 and -0.122 | z-score [18]: 0.515 (inactive) and 0.043 (inactive) | z-score [19]: 0.0722 (inactive) and 0.185 (inactive) | z-score [20]: 0.793 and -0.0303

Cc1ccc(S(=O)(=O)N[C@H]2COC(=O)[C@@H](Cc3ccccc3)NC(=O)[C@@H](C)COC(=O)CC=C[C@@H]2C)cc1
composite z-score [1]: 0.089 and 0.0949 | z-score [2]: 0.0143 (inactive) and -1.15 (inactive) | z-score [3]: -0.166 (inactive) and -1.8 (inactive) | z-score [4]: -0.746 (inactive) and 0.834 (inactive) | z-score [5]: -0.899 (inactive) and -0.0204 (inactive) | composite z-score [6]: -0.236 and -0.154 | composite z-score [7]: -0.234 and -0.158 | composite z-score [8]: 0.143 and 0.354 | composite z-score [9]: 0.254 and 0.289 | composite z-score [10]: 1.07 and 1.29 | z-score [11]: -0.193 (inactive) and 0.569 (inactive) | composite z-score [12]: -0.232 and -0.0645 | z-score [13]: 0.649 (inactive) and 1.51 (inactive) | z-score [14]: 0.237 (inactive) and 0.491 (inactive) | z-score [15]: 0.377 (inactive) and 1.9 (inactive) | z-score [16]: 0.252 (inactive) and 0.148 (inactive) | z-score [17]: 0.0356 and 0.201 | z-score [18]: -0.34 (inactive) and 0.252 (inactive) | z-score [19]: -0.302 (inactive) and -0.127 (inactive) | z-score [20]: 0.189 and 0.00698

CCOC(=O)c1ccc(NC(=O)O[C@H]2[C@H](OC(=O)Nc3ccccc3)[C@@H](OC(=O)Nc3ccccc3)[C@@H](OC)O[C@@H]2CO)cc1
composite z-score [1]: 0.493 and 0.437 | z-score [2]: -4.44 (inactive) and -4.14 (inactive) | z-score [3]: 0.0469 (inactive) and -1.32 (inactive) | z-score [4]: 1.55 (inactive) and -0.552 (inactive) | z-score [5]: -1.38 (inactive) and -1.61 (inactive) | composite z-score [6]: 1.64 and 0.53 | composite z-score [7]: 0.333 and 0.0982 | composite z-score [8]: 1.19 and 0.89 | composite z-score [9]: 0.556 and 0.56 | composite z-score [10]: 0.955 and 1.97 | z-score [11]: -1.16 (inactive) and -0.655 (inactive) | composite z-score [12]: 0.507 and 0.394 | z-score [13]: 5.55 (inactive) and 14.7 (active) | z-score [14]: 1.05 (inactive) and 2.32 (inactive) | z-score [15]: 0.199 (inactive) and 1.28 (inactive) | z-score [16]: 0.764 (inactive) and 0.888 (inactive) | z-score [17]: 0.139 and 0.0102 | z-score [18]: 0.0131 (inactive) and -4.33 (inactive) | z-score [19]: -0.578 (inactive) and -1.01 (inactive) | z-score [20]: -0.851 and -1.69

COC(=O)C1=C(C)N(Cc2ccccc2)[C@]23O[C@](C(=O)OC)(C(=O)N2[C@@H]1c1ccccc1)[C@H]1C(=O)N(C)C(=O)[C@H]13
composite z-score [1]: 0.0757 and 0.142 | z-score [2]: -1.01 (inactive) and -1.34 (inactive) | z-score [3]: 0.225 (inactive) | z-score [4]: 3.17 (inactive) and 0.019 (inactive) | z-score [5]: -0.735 (inactive) and -1.7 (inactive) | composite z-score [6]: 0.412 and 0.0225 | composite z-score [7]: -0.278 and -0.179 | composite z-score [8]: 0.314 and 0.263 | composite z-score [9]: 0.691 and 0.524 | composite z-score [10]: 0.548 and 0.736 | z-score [11]: 0.903 (inactive) and 0.564 (inactive) | composite z-score [12]: -0.0418 and 0.223 | z-score [13]: 1.35 (inactive) and -0.228 (inactive) | z-score [14]: 0.719 (inactive) and -1.26 (inactive) | z-score [15]: 0.501 (inactive) and -0.562 (inactive) | z-score [16]: 0.248 (inactive) and -1.16 (inactive) | z-score [17]: 0.486 and 0.567 | z-score [18]: -0.56 (inactive) and -0.171 (inactive) | z-score [19]: -0.329 (inactive) and 0.811 (inactive) | z-score [20]: 1.57 and 0.888
